40 molecules from PubChem BioAssay (NCI) can be followed below.

Molecules are shown by their SMILES. Several values for one entry are separate records, joined by “and”; a condition that tells them apart may be missing. Identical values can stand only once. About 83,000 compounds went through this panel and 20% of them were active in at least one assay; those are over-represented in the sample as a whole.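 In brief: 96-well plates, 48 h treatment, single concentration, percent growth endpoint.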 Activity calls are given as the source filed them. Rule for the calls: active = growth percent below 10; inactive = the rest.

The subject of this assay is MDA-MB-468 breast. Description: NCI-60 one-dose screen, 48 h (100 = growth as untreated, 0 = no growth, -100 = all killed). The note with it: 10 µM unless noted.
For `Cn1ncc(Cl)c1-c1cc(C(=O)N[C@H](CN)Cc2cccc(F)c2)sc1Cl`, the growth is -62.5% (active). As for `CC(=O)NNC(=S)N/C=C/c1c(C)ccc([N+](=O)[O-])c1[N+](=O)[O-]`, the growth was 98.8% (inactive). `COc1ccc([C@H]2[C@H](C(=O)Nc3cccnc3)c3ccccc3C(=O)N2c2ccccc2)cc1`: the growth was 97.7% (inactive).

Turning to `CN1CCN(Cc2ccc(NC(=O)c3ccc(C#Cc4c(N)ncc5ccc(F)cc45)cc3)cc2C(F)(F)F)CC1`, the growth was -73.6% (active). With `O=C1CC(=O)N2CSCN(C(c3ccccc3)c3nc4ncncc4[nH]3)C2=N1` (stereo not given), the growth is 102% (inactive).

Consider `CC1(C)c2ccccc2C(=O)C1(Br)Cc1ccccc1` (stereo not given), for which the growth is 45.6% (inactive).

In the case of `CN1CCN(Cc2ccc(NC(=O)c3cncc(C#Cc4c(N)ncc5ccc(C#N)cc45)c3)cc2C(F)(F)F)CC1`, the growth was 96.1% (inactive). Turning to `COc1ccc2c(c1)c(CC(=O)O)c(C)n2C(=O)c1ccc(Cl)cc1`, the growth was 96.4% (inactive). In the case of `O=C(N/N=C/c1ccc2c(c1)OCO2)c1cnn2c1NC(c1ccccc1)C2` (stereo not given), the growth is 22.4% (inactive).

As to `COc1ccc2c(c1)cn1c3ccc(O)cc3nc(N)c21`, the growth was 14.2% (inactive). `O=C1/C(=C/c2ccc([N+](=O)[O-])cc2)SC(=Nc2ccccc2)N1Nc1ccccc1`: the growth is 87.8% (inactive). On to `COc1ccc(C(=O)c2cc3c(OC)c(OC)c(OC)cc3[nH]2)cc1`, for which the growth is 20.6% (inactive). With `O=C(Cn1c[n+](CC(=O)c2ccc(-c3ccccc3)cc2)c2ccccc21)Nc1cccc2cccnc12` the figure was -6.11% (active); with `NNc1c2ccccc2nc2ccccc12`, 16.4% (inactive); with `COc1ccc(-c2nocc2-c2cccs2)cc1`, 97% (inactive). As for `CCCC(=O)Oc1ccc(/C(=C(\C)c2ccc(Cl)cc2)c2ccc(OCCN(CC)CC)cc2)cc1`, the growth is -64.1% (active). For `CNC(=O)c1ccc(Nc2ncc(C(F)(F)F)c(NCc3nccnc3N(C)S(C)(=O)=O)n2)cc1`, the growth was -50.1% (active). With `O=Nc1c(O)c(Cl)cc2ccccc12` the figure was -7.81% (active). On to `CC(C)CCC[C@@H](C)[C@H]1CCC2C3=CCC4C(=O)C=CC(=O)C4C3CC[C@@]21C` (stereo not given in full), for which the growth was 2.69% (active). With `N#CSCC1CC(O)(c2ccccc2)CC(c2ccc(F)cc2)O1` (stereo not given) the figure was 5.99% (active); with `O=C(Nc1ccc(F)cc1)c1ccccc1`, 98.3% (inactive); with `CC(C)(C)OC(=O)N1C/C(=C\c2cccs2)C(=O)/C(=C/c2cccs2)C1`, 87.5% (inactive). Consider `Oc1c(Cl)cc(Cl)cc1/C=N/Nc1nnc(N/N=C/c2cc(Cl)cc(Cl)c2O)c2ccccc12`, for which the growth was -29.9% (active). As for `Nc1nc(-c2ccccc2)c(CCCOc2ccc(NC(=O)CBr)cc2)c(=O)[nH]1`, the growth was 104% (inactive). Turning to `Cc1nn(-c2ccc(Cl)cc2)c2ncnc(N/N=C/c3ccccc3O)c12`, the growth was -30.8% (active) and -12.1% (active).

On to `CCOC(=O)N1CCC(N=C2CSc3nnc(-c4cc(C(F)(F)F)cc(C(F)(F)F)c4)n3N2)CC1`, for which the growth was 2.22% (active). On to `O=C1c2ccc3c4ccc5c6c(ccc(c7ccc(c2c37)C(=O)N1CCC[P+](c1ccccc1)(c1ccccc1)c1ccccc1)c64)C(=O)N(CCC[P+](c1ccccc1)(c1ccccc1)c1ccccc1)C5=O`, for which the growth was -2.38% (active). The value for `CCCCCCCSc1ncnc2[nH]ncc12` was 68.8% (inactive); that for `COc1ccc(-c2cnnn2-c2cc(OC)c3c(c2)OCO3)cc1` was 40.9% (inactive); that for `CC1(c2ccccc2Cl)NC(=O)NC1=O` (stereo not given) was 96.7% (inactive).

Regarding `O=C(O)c1ccc(-c2nn(-c3ccc(C(=O)O)cc3)cc2CNc2ccc(Br)cc2)cc1`, the growth was 114% (inactive). The value for `COc1ccc2[nH]cc(-c3nc(N)nnc3-c3cn(C)c4ccc(Br)cc34)c2c1` was -31.3% (active); that for `COc1cc(C(=O)c2cnc(-c3c[nH]c4cccc(C)c34)[nH]2)cc(OC)c1OC` was 2% (active). The value for `CN(C)c1nc(N)c(N=O)c(N)n1` was 114% (inactive). The value for `O=S(=O)(NCCCNc1nccc(-c2[nH]c(-c3ccccc3)nc2-c2ccc(F)c(O)c2)n1)c1cccc(F)c1` was 66.5% (inactive); that for `COc1ncnc2c(-c3ccccc3)cn(COCc3ccccc3)c12` was 42.1% (inactive). As to `NC(=O)c1noc(C(=O)c2ccccc2)c1N`, the growth was 95.5% (inactive).

For the molecule `C#Cc1cccc(Nc2nc3cc([N+](=O)[O-])ccc3nc2Nc2ccc(O)cc2)c1`, the growth is 27.1% (inactive). `CC[C@H](C)[C@H](N)C(=O)O`: the growth was 99.9% (inactive). For `COc1cc(NC(=O)SC2=NCCS2)cc(OC)c1`, the growth was 93.3% (inactive).
